Experimental data taken from PubChem BioAssay (NCI).
Compounds without any hit were thinned out: in the full panel of roughly 83,000, 20% have a hit.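 The endpoint reported here, percent growth, reads 100 for growth as untreated, 0 for no net growth and -100 for all cells dead.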 Calls of active or inactive are those of the source. How the source made its calls: active means growth percent below 10; inactive means the rest.

Legend:
Assay in all cases: NCI-60 one-dose screen, 48 h (100 = growth as untreated, 0 = no growth, -100 = all killed)
Settings in all cases: 10 µM unless noted
[1] = tested on: T-47D breast
[2] = tested on: BT-549 breast
[3] = tested on: MDA-MB-435 melanoma
[4] = tested on: SW-620 colon
[5] = tested on: MCF7 breast
[6] = tested on: HCT-116 colon
[7] = tested on: HCC-2998 colon
[8] = tested on: KM12 colon

Measured: growth

COc1cccc(/C=C/C(=O)c2cc3c(N)c(C(=O)Nc4ccccc4)sc3nc2C)c1
active: [3] -6.91% | [4] 0.132% | [5] 7.88% | [7] -37%
inactive: [1] 33% | [2] 30.3% | [6] 14.9% | [8] 17.6%

CCNc1nc(-c2ccc(Cl)c(OC)c2)c(-c2ccnc(NCCCNS(=O)(=O)c3ccc(Cl)cc3)n2)s1
inactive: [1] 37.4% | [2] 52% | [3] 24.8% | [4] 80.9% | [5] 66.3% | [6] 42.4% | [7] 102% | [8] 65.3%

O=C(CSc1nc(-c2ccccc2)[nH]c1S(=O)(=O)c1ccccc1)NC1CC1
inactive: [1] 46.3% | [2] 105% | [3] 108% | [4] 104% | [5] 65.2% | [6] 94.2% | [7] 69% | [8] 100%

CNC(=O)c1cc(Oc2ccc3nc(NC(C)=O)sc3c2)ccn1
inactive: [1] 90.7% | [2] 96.9% | [3] 102% | [4] 112% | [5] 98.9% | [6] 89.2% | [7] 107% | [8] 98.2%

O=C1CC(N2C(=O)/C(=C/C(Cl)=C\c3ccc([N+](=O)[O-])cc3)SC2=S)C(=O)N1c1ccc(Cl)cc1 (stereo not drawn)
active: [2] -1.71% | [3] 3.02% | [4] 3.41% | [6] 8.7% | [7] -22.9%
inactive: [1] 36.3% | [5] 18.1% | [8] 12.4%

COc1ccccc1NC(=O)Cn1cc(CN2CCN(c3ccnc4cc(Cl)ccc34)CC2)nn1
inactive: [1] 81.7% | [2] 96.8% | [3] 97.6% | [4] 91.9% | [5] 83.5% | [6] 98.3% | [7] 107% | [8] 89.6%

O=C1c2c(c3c4ccc(Br)cc4oc3c3[nH]c4ccccc4c23)C(=O)N1O
inactive: [1] 11.8% | [2] 27.6% | [3] 19.1% | [4] 37.3% | [5] 22.4% | [6] 17.9% | [7] 66.9% | [8] 17.1%

N#Cc1nc(-c2ccccc2)oc1S(=O)(=O)N1CCOCC1
inactive: [1] 65.4% | [2] 86.6% | [3] 89.4% | [4] 56.6% | [5] 32.5% | [6] 19.9% | [7] 104% | [8] 97.8%

Cc1nc(N2CCOCC2)sc1S(N)(=O)=O
inactive: [1] 93% | [2] 98.1% | [3] 105% | [4] 91.5% | [5] 93.5% | [6] 103% | [7] 104% | [8] 94.1%

N#C/C(=C\c1ccc(-c2ccc(Cl)cc2)o1)C(=O)Nc1ncc(Cc2ccc(Cl)cc2)s1
active: [6] 3.14%
inactive: [1] 14.3% | [2] 58.2% | [3] 21.2% | [4] 13.7% | [5] 45.9% | [7] 77.5% | [8] 36.8%

CNC(=O)c1c(NC(=O)c2ccc(C(F)(F)F)cc2)sc2c1CCC(=O)C2
active: [1] -15.2% | [2] -14.1% | [3] 0.84% | [4] -55.8% | [5] 0.392% | [6] -46.4% | [7] -39.3% | [8] -36.4%

O=C(NCCCCNC(=O)OCc1ccc2c(Cl)cc(Cl)c(O)c2n1)OCc1ccc2c(Cl)cc(Cl)c(O)c2n1
inactive: [1] 61% | [2] 15.3% | [4] 19.5% | [5] 13.7% | [7] 18.5%
active: [3] -48.7% | [6] 7.49% | [8] 6.41%

CN(C)CCCC1(c2ccc(F)cc2)OCc2cc(-c3cccc4[nH]ccc34)ccc21 (stereo not drawn)
inactive: [2] 73.8% | [8] 10.3%
active: [1] -39.2% | [3] -42.1% | [4] -24.6% | [5] -24.1% | [6] -64% | [7] -30.6%

C=CCc1c(O)c(C(=O)/C=C/c2ccc(Cl)cc2)c(OC)c2ccoc12
inactive: [1] 39.9% | [2] 47.8% | [3] 18.2% | [4] 37.3% | [5] 21.4% | [6] 17.2% | [7] 63.3% | [8] 41.1%

c1cc2[nH]ncc2cc1-c1nc2ccc3[nH]ncc3c2c2c1CCCC2
inactive: [2] 12% | [5] 21.7% | [7] 13.8% | [8] 13.2%
active: [1] 4.77% | [3] 2.02% | [4] 9.28% | [6] 0.11%

O=C1/C(=C/c2ccccc2Br)COc2ccc(O)c(O)c21
inactive: [2] 14.7% | [5] 20.9% | [7] 44.2%
active: [1] -7.17% | [3] 2.78% | [4] 5.6% | [6] -3.23% | [8] -7.57%

N=C(N)c1ccc(-c2ccc(-c3ccc(F)cc3)o2)o1
active: [3] -76.9% | [4] -36.7% | [6] 2.27% | [8] 7.92%
inactive: [1] 21.4% | [2] 55.3% | [5] 10.5% | [7] 18.4%

CC(C)(C)n1cc(-c2ccnc(NCCNS(=O)(=O)c3cccc(F)c3)c2)c(-c2ccccc2)n1
inactive: [1] 44.2% | [2] 93% | [3] 99.8% | [4] 94.2% | [5] 67.8% | [6] 79% | [7] 91% | [8] 93.5%

Nc1nc(=S)c2ncn(C3OC(COP(=O)(O)O)C(O)C3O)c2[nH]1 (stereo not drawn)
active: [5] 9.34%
inactive: [1] 30.4% | [2] 48.8% | [3] 15.5% | [4] 32.2% | [6] 22.9% | [7] 20.8% | [8] 18.4%

COc1ccc2[nH]cc(-c3nc(-c4c[nH]c5ccncc45)cs3)c2c1
inactive: [1] 61.5% | [2] 74% | [8] 21.1%
active: [3] -76.3% | [4] -61.4% | [5] 5.44% | [6] -62% | [7] -45.8%

CC(C)(C)[Si](C)(C)O[C@H]1C(=O)C=CN2CC=C[C@@H]12
inactive: [1] 92% [100 µM] | [2] 137% [100 µM] | [3] 102% [100 µM] | [4] 104% [100 µM] | [5] 96.5% [100 µM] | [6] 92.9% [100 µM] | [7] 111% [100 µM] | [8] 104% [100 µM]

Cn1c(O)c(C=NCCN=Cc2c(O)n(C)c(=O)n(C)c2=O)c(=O)n(C)c1=O
inactive: [1] 96.1% | [2] 118% | [3] 93.7% | [4] 107% | [5] 108% | [6] 81.1% | [7] 92.2% | [8] 98.7%

O=[N+]([O-])c1ccc(S(=O)(=O)N2CCN(C3=NS(=O)(=O)c4ccccc4N3c3ccccc3)CC2)cc1
inactive: [1] 115% | [2] 99.8% | [3] 97.2% | [4] 103% | [5] 101% | [6] 91.2% | [7] 91.3% | [8] 110%

O=C1c2c(c3c4ccccc4[nH]c3c3ccc4ccccc4c23)C(=O)N1CCN1CCCCC1
inactive: [1] 13.6% | [2] 78.9% | [3] 67.2% | [4] 30.5% | [5] 17.1% | [6] 23.1% | [8] 48%
active: [7] -0.0363%

CCCC(O)Cn1ncc(C(=O)OCC)c1NC(=O)NCc1ccccc1F (stereo not drawn)
inactive: [1] 87.2% | [2] 90.2% | [3] 103% | [4] 105% | [5] 88% | [6] 73.8% | [7] 87.8% | [8] 97.3%

C#CCOc1cccc(Nc2ncnc3ccc(NC(=O)CCl)cc23)c1
active: [1] -39.1% | [2] -68.9% | [3] -2.66% | [4] -27.1% | [5] -20.1% | [6] -51.3% | [7] -61.9% | [8] -51.4%

CCc1ccc(Oc2cn[nH]c2-c2ccc(OCCc3ccc(F)cc3)cc2O)cc1
inactive: [1] 34.5% | [2] 107% | [3] 91.6% | [4] 94.1% | [5] 85.3% | [6] 71.9% | [7] 98.5% | [8] 84.8%

CC(C)=NNc1ccccn1
inactive: [1] 15.4% | [2] 62.5% | [3] 55.2% | [4] 26.2% | [5] 18% | [6] 23.6% | [7] 48.1% | [8] 38.2%

N#Cc1nn(-c2cc(=O)[nH]c3ccc(Cl)cc23)c(N)c1C#N
inactive: [1] 67.2% | [2] 87.9% | [3] 125% | [4] 91.1% | [5] 100% | [6] 84.4% | [7] 92.7% | [8] 106%

Cn1cc(-c2nonc2-c2c[nH]c3ccc(Br)cc23)c2cc(Br)ccc21
inactive: [1] 24.4% | [2] 76.8% | [3] 40.3% | [4] 55.9% | [5] 26.1% | [6] 22.7% | [7] 39.8% | [8] 22.8%

CO[C@]12C=C/C(=C(/C(=O)OCc3cccnc3)C(=O)CCCCCCCC[C@@]3(OC)C=C/C(=C(/C(=O)OCc4cccnc4)C(=O)CCCCCCCC1)O3)O2
active: [2] -24.7% | [3] -11.8% | [6] -35.5% | [7] -79.2% | [8] -70.4%
inactive: [1] 38.4% | [4] 13.8% | [5] 18.5%
